log2 fold change data for 29 targets are collected here from the supplement of paper PMC10849652.

About 8,800 targets were measured; listed, in parts, are those with a hit and a random draw of the rest. About 0.5% of all pairs of compound and target were hits.

UniProt P51812, sequence (P51812 whole entry, looked up): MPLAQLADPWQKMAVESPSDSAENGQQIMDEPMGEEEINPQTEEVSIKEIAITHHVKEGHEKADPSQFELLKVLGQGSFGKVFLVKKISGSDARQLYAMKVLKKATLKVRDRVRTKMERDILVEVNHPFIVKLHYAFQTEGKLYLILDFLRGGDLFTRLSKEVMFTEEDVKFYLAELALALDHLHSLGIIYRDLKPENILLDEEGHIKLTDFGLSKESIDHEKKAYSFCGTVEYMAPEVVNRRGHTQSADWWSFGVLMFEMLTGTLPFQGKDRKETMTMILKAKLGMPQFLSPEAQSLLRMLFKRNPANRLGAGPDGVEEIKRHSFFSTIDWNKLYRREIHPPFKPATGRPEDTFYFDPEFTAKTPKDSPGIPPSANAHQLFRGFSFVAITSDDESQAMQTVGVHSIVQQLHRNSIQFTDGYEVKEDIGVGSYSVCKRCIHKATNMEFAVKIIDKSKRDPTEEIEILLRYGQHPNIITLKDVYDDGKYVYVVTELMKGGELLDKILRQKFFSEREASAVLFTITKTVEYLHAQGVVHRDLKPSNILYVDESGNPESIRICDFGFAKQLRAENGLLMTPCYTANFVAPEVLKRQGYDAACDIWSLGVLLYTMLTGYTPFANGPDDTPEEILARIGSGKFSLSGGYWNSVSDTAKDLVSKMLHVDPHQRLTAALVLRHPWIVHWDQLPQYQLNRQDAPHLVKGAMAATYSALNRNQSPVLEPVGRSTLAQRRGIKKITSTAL
UniProt O75446, sequence (O75446 whole entry, looked up): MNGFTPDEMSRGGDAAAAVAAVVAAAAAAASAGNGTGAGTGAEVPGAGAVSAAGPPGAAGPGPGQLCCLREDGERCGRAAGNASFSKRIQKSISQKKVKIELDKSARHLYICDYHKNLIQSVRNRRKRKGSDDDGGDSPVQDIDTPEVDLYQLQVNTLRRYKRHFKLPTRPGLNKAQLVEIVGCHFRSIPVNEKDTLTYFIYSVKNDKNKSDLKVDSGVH
UniProt Q99496, sequence (Q99496 whole entry, looked up): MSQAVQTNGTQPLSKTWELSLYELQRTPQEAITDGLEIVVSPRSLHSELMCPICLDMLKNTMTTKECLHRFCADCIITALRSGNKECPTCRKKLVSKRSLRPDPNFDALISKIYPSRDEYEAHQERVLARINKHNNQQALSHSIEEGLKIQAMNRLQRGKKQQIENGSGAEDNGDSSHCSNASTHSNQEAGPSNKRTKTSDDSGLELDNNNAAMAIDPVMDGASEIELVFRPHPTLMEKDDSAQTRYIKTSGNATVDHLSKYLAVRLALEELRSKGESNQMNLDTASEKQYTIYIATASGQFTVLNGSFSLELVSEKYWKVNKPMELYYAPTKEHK
UniProt O75943, sequence (O75943 whole entry, looked up): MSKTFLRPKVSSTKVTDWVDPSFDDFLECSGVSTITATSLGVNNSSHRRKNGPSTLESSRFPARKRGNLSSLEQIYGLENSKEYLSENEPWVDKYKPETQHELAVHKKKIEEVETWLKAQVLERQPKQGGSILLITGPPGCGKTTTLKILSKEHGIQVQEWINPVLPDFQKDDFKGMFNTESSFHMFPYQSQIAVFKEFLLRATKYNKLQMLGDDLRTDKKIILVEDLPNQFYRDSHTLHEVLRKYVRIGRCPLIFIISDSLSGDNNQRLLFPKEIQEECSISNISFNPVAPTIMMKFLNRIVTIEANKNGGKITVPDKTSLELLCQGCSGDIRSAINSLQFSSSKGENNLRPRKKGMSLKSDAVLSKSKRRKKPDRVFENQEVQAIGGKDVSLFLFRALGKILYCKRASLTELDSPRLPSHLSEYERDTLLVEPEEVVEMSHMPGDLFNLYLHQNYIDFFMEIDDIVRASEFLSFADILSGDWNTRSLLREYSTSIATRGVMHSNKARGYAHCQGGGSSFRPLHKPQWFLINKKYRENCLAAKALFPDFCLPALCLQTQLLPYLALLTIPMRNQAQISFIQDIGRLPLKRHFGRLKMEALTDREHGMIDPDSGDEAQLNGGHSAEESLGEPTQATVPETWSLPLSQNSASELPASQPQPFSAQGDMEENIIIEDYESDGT
UniProt Q96E14, sequence (Q96E14 whole entry, looked up): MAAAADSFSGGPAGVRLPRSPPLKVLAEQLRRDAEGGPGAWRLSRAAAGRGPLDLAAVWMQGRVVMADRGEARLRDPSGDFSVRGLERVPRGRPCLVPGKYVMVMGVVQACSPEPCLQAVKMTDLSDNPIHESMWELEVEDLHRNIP
UniProt Q8TC12, sequence (Q8TC12 whole entry, looked up): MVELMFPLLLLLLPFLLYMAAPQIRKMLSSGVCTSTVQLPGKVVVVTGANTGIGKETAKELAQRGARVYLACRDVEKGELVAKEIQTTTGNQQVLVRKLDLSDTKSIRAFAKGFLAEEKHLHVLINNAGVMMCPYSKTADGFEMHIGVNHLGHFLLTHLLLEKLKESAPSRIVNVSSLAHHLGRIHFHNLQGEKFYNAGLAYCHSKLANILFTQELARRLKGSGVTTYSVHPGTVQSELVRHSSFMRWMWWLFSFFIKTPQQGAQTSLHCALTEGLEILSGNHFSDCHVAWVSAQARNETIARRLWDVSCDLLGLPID
UniProt Q7L0Q8, sequence (Q7L0Q8 whole entry, looked up): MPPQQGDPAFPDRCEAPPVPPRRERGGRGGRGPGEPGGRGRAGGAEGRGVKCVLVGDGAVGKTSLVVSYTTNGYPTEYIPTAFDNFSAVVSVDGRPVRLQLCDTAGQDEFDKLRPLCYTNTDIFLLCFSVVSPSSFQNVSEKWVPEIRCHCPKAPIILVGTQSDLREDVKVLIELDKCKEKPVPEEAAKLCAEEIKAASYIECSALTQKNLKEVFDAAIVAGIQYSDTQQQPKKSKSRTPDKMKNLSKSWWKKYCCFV
UniProt Q9UPW6, sequence (Q9UPW6 whole entry, looked up): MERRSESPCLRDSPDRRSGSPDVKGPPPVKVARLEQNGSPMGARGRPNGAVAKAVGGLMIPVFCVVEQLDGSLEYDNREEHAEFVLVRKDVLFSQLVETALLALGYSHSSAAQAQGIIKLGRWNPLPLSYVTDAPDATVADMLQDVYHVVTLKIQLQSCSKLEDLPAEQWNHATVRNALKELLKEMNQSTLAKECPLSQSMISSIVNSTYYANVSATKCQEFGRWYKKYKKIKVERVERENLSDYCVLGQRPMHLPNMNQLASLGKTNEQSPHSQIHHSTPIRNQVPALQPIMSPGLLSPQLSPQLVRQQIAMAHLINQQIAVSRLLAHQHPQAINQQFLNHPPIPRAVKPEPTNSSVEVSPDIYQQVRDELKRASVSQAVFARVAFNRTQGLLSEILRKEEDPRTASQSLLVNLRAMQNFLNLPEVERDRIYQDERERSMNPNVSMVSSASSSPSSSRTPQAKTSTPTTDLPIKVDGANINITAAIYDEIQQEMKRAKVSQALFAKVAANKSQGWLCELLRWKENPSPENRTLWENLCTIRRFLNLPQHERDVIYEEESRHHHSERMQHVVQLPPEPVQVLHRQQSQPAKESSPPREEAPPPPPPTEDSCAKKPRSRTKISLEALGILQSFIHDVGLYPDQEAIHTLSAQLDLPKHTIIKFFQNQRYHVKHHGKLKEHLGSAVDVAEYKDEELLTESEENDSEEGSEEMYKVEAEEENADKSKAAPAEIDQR
UniProt O75582, sequence (O75582 whole entry, looked up): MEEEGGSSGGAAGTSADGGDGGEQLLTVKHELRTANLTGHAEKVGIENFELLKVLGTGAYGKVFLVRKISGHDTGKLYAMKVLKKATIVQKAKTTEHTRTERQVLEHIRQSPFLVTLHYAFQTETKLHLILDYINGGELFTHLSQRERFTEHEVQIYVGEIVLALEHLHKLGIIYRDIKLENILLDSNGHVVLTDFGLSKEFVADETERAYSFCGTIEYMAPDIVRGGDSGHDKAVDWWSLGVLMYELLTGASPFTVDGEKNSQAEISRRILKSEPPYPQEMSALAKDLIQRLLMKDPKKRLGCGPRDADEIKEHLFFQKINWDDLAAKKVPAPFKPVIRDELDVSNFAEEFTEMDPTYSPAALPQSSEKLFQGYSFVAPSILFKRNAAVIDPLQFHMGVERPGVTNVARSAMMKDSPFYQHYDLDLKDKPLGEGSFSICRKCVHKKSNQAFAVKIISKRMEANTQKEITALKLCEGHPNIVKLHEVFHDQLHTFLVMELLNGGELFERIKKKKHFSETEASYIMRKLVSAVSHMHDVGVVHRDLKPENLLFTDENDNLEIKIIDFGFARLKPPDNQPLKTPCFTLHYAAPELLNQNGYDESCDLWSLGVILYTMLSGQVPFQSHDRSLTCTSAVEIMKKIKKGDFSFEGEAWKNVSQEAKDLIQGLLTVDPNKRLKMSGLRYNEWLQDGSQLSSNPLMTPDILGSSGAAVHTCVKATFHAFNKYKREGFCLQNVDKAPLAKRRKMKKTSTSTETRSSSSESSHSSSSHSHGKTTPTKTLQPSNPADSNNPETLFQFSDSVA
UniProt Q8WXA3, sequence (Q8WXA3 whole entry, looked up): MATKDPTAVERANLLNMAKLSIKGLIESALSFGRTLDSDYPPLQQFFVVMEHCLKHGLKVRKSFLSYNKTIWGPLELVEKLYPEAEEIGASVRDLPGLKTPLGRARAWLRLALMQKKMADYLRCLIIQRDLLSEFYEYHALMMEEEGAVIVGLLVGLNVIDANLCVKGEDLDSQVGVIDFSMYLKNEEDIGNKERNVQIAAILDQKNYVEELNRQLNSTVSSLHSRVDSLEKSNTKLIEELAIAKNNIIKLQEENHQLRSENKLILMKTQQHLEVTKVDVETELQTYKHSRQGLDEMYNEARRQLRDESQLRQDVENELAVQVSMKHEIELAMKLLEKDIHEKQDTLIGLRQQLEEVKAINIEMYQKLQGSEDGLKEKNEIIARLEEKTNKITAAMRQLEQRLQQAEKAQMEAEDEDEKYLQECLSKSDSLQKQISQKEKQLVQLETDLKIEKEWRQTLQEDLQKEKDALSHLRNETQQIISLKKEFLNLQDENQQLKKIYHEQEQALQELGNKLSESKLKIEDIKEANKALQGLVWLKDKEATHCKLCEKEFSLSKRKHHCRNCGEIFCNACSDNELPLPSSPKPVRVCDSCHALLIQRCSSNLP
UniProt Q9Y6D0, sequence (Q9Y6D0 whole entry, looked up): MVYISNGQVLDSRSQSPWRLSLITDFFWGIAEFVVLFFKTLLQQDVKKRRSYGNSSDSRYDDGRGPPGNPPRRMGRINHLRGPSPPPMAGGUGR

Compound in one experiment: C1=CC2=NC=CN=C2C=C1/C=C/3\C(=O)NC(=O)S3
Put plainly: log2 fold change, soluble protein after heating vs DMSO (PISA); higher = thermal stabilisation; K562 lysate, 10 uM; active = over 0.2 and 3.5 SD of the protein, either way, in both replicates (recomputed). An outline of the steps:
(§1)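 Pellets of K562 cells were dounce-homogenised in PBS pH 7.4 with 1 mM MgCl2, and the crude extract was held at 1 mg/mL protein for a 30 min treatment with 10 μM compound. Aliquots were heated for 3 min over 48°C-58°C and pooled before NP-40 was added to 0.5% at 4°C. The supernatant from 21,000xg for 90 min was quantified by TMTpro 16plex LC-MS/MS with channel sums equalised. Values are reported from duplicates as log-two fold change in thermal stability relative to solvent controls.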
As for SELENOK (UniProt Q9Y6D0), the log2 fold change is 0.089 (inactive).

On to RYR1 (UniProt P21817), for which the log2 fold change is 0.012 (inactive).

RAD54L (UniProt Q92698): the log2 fold change is -0.072 (inactive).

For SAP30 (UniProt O75446), the log2 fold change was -0.037 (inactive).

For RPS6KA3 (UniProt P51812), the log2 fold change is 0.004 (inactive).

For RUFY2 isoform 1 (UniProt Q8WXA3), the log2 fold change was 0.016 (inactive).

For the target RNF24 isoform 2 (UniProt Q9Y225), the log2 fold change is 0.083 (inactive).

As for RNF170 (UniProt Q96K19), the log2 fold change was 0.032 (inactive).

RALGAPB isoform 3 (UniProt Q86X10): the log2 fold change is -0.146 (inactive).

As for SERAC1 (UniProt Q96JX3), the log2 fold change was -0.014 (inactive).

Consider RNF17 (UniProt Q9BXT8), for which the log2 fold change is 0.553 (inactive).

RAD17 (UniProt O75943): the log2 fold change was 0.014 (inactive).

Consider RLIM (UniProt Q9NVW2), for which the log2 fold change is -0.021 (inactive).

Consider RHBDD1 (UniProt Q8TEB9), for which the log2 fold change is 0.337 (inactive).

Compound in another experiment: C1=CC=C(C=C1)C2=NC(=C(N2)C3=CC=NC=C3)C4=CC(=C(C=C4)Cl)O
Described as above. The gist of the method: as §1
On to RXRA (UniProt P19793), for which the log2 fold change was -0.025 (inactive).

Consider RDH11 (UniProt Q8TC12), for which the log2 fold change is 0.006 (inactive).

For SEC16A isoform 2 (UniProt O15027), the log2 fold change was -0.07 (inactive).

As for RHOU (UniProt Q7L0Q8), the log2 fold change is 0.002 (inactive).

In the case of RYR1 (UniProt P21817), the log2 fold change is -0.025 (inactive).

For the target RNF2 (UniProt Q99496), the log2 fold change is 0.002 (inactive).

For the target RAD54L (UniProt Q92698), the log2 fold change is -0.071 (inactive).

RPS6KA3 (UniProt P51812): the log2 fold change was 0.026 (inactive).

As for RNPC3 (UniProt Q96LT9), the log2 fold change was 0.011 (inactive).

As for RUFY2 isoform 1 (UniProt Q8WXA3), the log2 fold change is -0.099 (inactive).

ROBO2 isoform 3 (UniProt Q9HCK4): the log2 fold change is 0.008 (inactive).

For SCNM1 (UniProt Q9BWG6), the log2 fold change was -0.005 (inactive).

As to RMI2 (UniProt Q96E14), the log2 fold change is 0.002 (inactive).

Regarding SEC16A isoform 3 (UniProt O15027), the log2 fold change was 0.41 (inactive).

Regarding QSER1, A0A3B3IRW6, the log2 fold change is -0.006 (inactive).

As to S100A6 (UniProt P06703), the log2 fold change was -0.196 (inactive).

Turning to RNF17 (UniProt Q9BXT8), the log2 fold change was 0.013 (inactive).

For the target SATB2 (UniProt Q9UPW6), the log2 fold change is -0.006 (inactive).

As for RPS6KA5 (UniProt O75582), the log2 fold change was 0.023 (inactive).

For RAD17 (UniProt O75943), the log2 fold change was -0.047 (inactive).

Compound in another experiment: C1=CC=C2C(=C1)C3=NNC4=CC=CC(=C43)C2=O
The experiment is described as above. The gist of the method:
as §1
Regarding SELENOK (UniProt Q9Y6D0), the log2 fold change was 0.044 (inactive).

For the target RDH11 (UniProt Q8TC12), the log2 fold change is -0.065 (inactive).

As to RHOU (UniProt Q7L0Q8), the log2 fold change was 0.061 (inactive).

For the target RNF2 (UniProt Q99496), the log2 fold change is -0.01 (inactive).

SAP30 (UniProt O75446): the log2 fold change was 0.013 (inactive).

Turning to RPS6KA3 (UniProt P51812), the log2 fold change was 0.328 (inactive).

Turning to RUFY2 isoform 1 (UniProt Q8WXA3), the log2 fold change was 0 (inactive).

For the target RMI2 (UniProt Q96E14), the log2 fold change is -0.121 (inactive).

Regarding RNF170 (UniProt Q96K19), the log2 fold change is -0.577 (inactive).

Take SEMA4G isoform 2 (UniProt Q9NTN9): the log2 fold change was -0.011 (inactive).

As for QSER1, A0A3B3IRW6, the log2 fold change is 0.059 (inactive).

For the target S100A6 (UniProt P06703), the log2 fold change was 0.02 (inactive).

As for SATB2 (UniProt Q9UPW6), the log2 fold change is 0.031 (inactive).

With RPS6KA5 (UniProt O75582), the log2 fold change is 0.152 (inactive).

As to RAD17 (UniProt O75943), the log2 fold change is -0.458 (active).

Take RHBDD1 (UniProt Q8TEB9): the log2 fold change is -0.056 (inactive).

Compound in another experiment: C1CCN(C1)C(=O)NC2=CC=CC(=C2)NC3=NC=C(C(=N3)NCCC4=CN=CN4)Br
The description is as above. The gist of the method:
as §1
Regarding RDH11 (UniProt Q8TC12), the log2 fold change was -0.037 (inactive).

For the target RHOU (UniProt Q7L0Q8), the log2 fold change is -0.006 (inactive).

As to RYR1 (UniProt P21817), the log2 fold change is -0.029 (inactive).

In the case of RNF2 (UniProt Q99496), the log2 fold change was 0.048 (inactive).

With SAP30 (UniProt O75446), the log2 fold change is 0.011 (inactive).

On to RPS6KA3 (UniProt P51812), for which the log2 fold change is 0.082 (inactive).

With RUFY2 isoform 1 (UniProt Q8WXA3), the log2 fold change is -0.01 (inactive).

Take SCNM1 (UniProt Q9BWG6): the log2 fold change is -0.054 (inactive).

Take RMI2 (UniProt Q96E14): the log2 fold change is -0.044 (inactive).

As for SEMA4G isoform 2 (UniProt Q9NTN9), the log2 fold change is 0.034 (inactive).

As for QSER1, A0A3B3IRW6, the log2 fold change is 0.002 (inactive).

In the case of S100A6 (UniProt P06703), the log2 fold change is 0.352 (inactive).

RALGAPB isoform 3 (UniProt Q86X10): the log2 fold change is -0.119 (inactive).

SERAC1 (UniProt Q96JX3): the log2 fold change was 0.123 (inactive).

Regarding RNF17 (UniProt Q9BXT8), the log2 fold change is -0.025 (inactive).

Take SATB2 (UniProt Q9UPW6): the log2 fold change is -0.033 (inactive).

In the case of RPS6KA5 (UniProt O75582), the log2 fold change is -0.02 (inactive).

For RAD17 (UniProt O75943), the log2 fold change is 0.031 (inactive).

Take RHBDD1 (UniProt Q8TEB9): the log2 fold change is -0.093 (inactive).
